Consider 7 molecules from PubChem BioAssay (Tox21).

Where “and” joins values, the source holds several entries; their conditions need not be identical. Equal entries are not always repeated. Inconclusive results are not listed. Some compounds were tested as several samples or in several runs, with calls that do not always agree. Calls of active or inactive are those of the source. Unless noted, calls follow the shape of the dose curve; as a rule, active = well fitted curve in the direction sought with a large enough effect in the repeat runs; inconclusive = weak or mixed curves; inactive = no such curve, though single readings can be large; an effect the other way counts as inactive or inconclusive.

A short description of assay [1]: qHTS assay to identify small molecule agonists of the constitutive androstane receptor (CAR) signaling pathway - cell viability counter screen (AID 1224836). Also: % is scaled to controls: 0 for no effect and ±100 for the full control effect; nearly all actives have a fitted effect of over 45% in size. The essentials:
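Cells were seeded and incubated 4 hrs. Compounds were added across 15 concentrations together with PK11195 at 0.75 uM final. Plates were incubated 23 hrs at 37 C. CellTiter-Fluor was added and fluorescence measured.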
Background: Quantitative high-throughput screening tests each substance at several concentrations.

Assay [2] can be described thus: qHTS assay to identify small molecule antagonists of the constitutive androstane receptor (CAR) signaling pathway - cell viability counter screen (AID 1224837). Also: % is scaled to controls: 0 for no effect and ±100 for the full control effect; nearly all actives have a fitted effect of over 45% in size. The essentials: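 HepG2 cells stably carrying hCAR and CYP2B6-2.2kb reporter, stimulated with 50 nM CITCO and compounds at 15 concentrations for 23 h at 37 C. Viability measured by CellTiter-Fluor fluorescence.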

In assay [3] the target is Nuclear receptor subfamily 1 group I member 3 (Homo sapiens) (UniProt Q14994). Nature of the assay: qHTS assay to identify small molecule antagonists of the constitutive androstane receptor (CAR) signaling pathway (AID 1224838). Also: % is scaled to controls: 0 for no effect and ±100 for the full control effect; nearly all actives have a fitted effect of over 40% in size. The essentials: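 HepG2 cells stably carrying hCAR and a CYP2B6-2.2kb luciferase reporter, seeded 4 hrs before compound (15 concentrations). Stimulated with 50 nM CITCO for 24 hr at 37 C. ONE-Glo luminescence read after 30 min at room temperature.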
Sequence of Nuclear receptor subfamily 1 group I member 3 (Homo sapiens) (Q14994 whole entry, looked up): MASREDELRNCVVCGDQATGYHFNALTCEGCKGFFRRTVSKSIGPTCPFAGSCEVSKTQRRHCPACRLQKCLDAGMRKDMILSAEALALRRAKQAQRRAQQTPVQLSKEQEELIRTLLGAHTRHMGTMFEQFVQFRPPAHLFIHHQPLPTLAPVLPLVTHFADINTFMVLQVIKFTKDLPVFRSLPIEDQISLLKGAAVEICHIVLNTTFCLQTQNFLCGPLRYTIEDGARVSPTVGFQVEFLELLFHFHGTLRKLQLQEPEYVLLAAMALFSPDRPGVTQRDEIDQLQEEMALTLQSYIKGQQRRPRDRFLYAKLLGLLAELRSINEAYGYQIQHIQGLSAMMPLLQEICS

Assay [4] has the same target. As to the kind of experiment: qHTS assay to identify small molecule agonists of the constitutive androstane receptor (CAR) signaling pathway (AID 1224839). Also: nearly all actives have a fitted effect of over 15% in size. Also: potency is read from the fitted curve at half-maximal effect. As to activation: % is scaled to controls: 0 for no effect and ±100 for the full control effect. The essentials: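 Cells were plated and incubated 4 hrs, then dosed with compounds at 15 concentrations. PK11195 was added to 0.75 uM final. After 24 hrs at 37 C, luciferase luminescence was measured.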
Assay [5] is described as follows: qHTS assay to identify small molecule antagonists of the estrogen related receptor signaling pathway with the pleiotropic PPARgamma coactivator (PGC) from Tox21 10K library - cell viability counter screen (AID 1224840; active = well fitted cell-killing curve with a large enough effect in the repeat runs, not every such curve was filed as active; also: nearly all actives have a fitted effect of over 40% in size; also: potency is read from the fitted curve at half-maximal effect). A digest of the protocol: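 PGC/ERR cells (2,000/well) plated 6 h, then compound-treated for 17.5 h at 37 C. Viability measured by CellTiter-Fluor fluorescence after 30 min at 37 C, multiplexed with the pathway assay.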

Assay [6] can be described thus: qHTS assay to identify small molecule agonists of the hypoxia (HIF-1) signaling pathway - cell viability counter screen (AID 1224844; calls by dose curve; also: nearly all actives have a fitted effect of over 50% in size; also: potency is read from the fitted curve at half-maximal effect). The essentials: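 HRE-bla ME-180 cells, 2,000/well in 0.5% dialyzed FBS medium, treated 17 h at 37C with compounds. Viability read in the same wells as the bla reporter, by CellTiter-Glo luminescence after 30 min at room temperature.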

Assay [7] can be described thus: qHTS assay to identify small molecule agonists of H2AX (AID 1224845; active = well fitted activation curve with a large enough effect in the signal ratio in the repeat runs, not every such curve was filed as active; the % refers to the signal ratio; also: % is scaled to controls: 0 for no effect and ±100 for the full control effect). A digest of the protocol:
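Phospho-H2AX Ser139 measured by HTRF (ex 320 nm; em 665 and 620 nm) after 24 hr antibody incubation. Compounds, 15 concentrations, 0.76% DMSO, were applied to CHO-K1 cells for 3hr at 37C before lysis.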

A short description of assay [8]: qHTS assay to identify small molecule agonists of the hypoxia (HIF-1) signaling pathway (AID 1224846; active = well fitted activation curve with a large enough effect in the signal ratio in the repeat runs, not every such curve was filed as active; the % refers to the signal ratio; also: % is scaled to controls: 0 for no effect and ±100 for the full control effect). A digest of the protocol:
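HRE-bla ME-180 beta-lactamase reporter cells in medium with 0.5% dialyzed FBS, pre-incubated 5 h then exposed to compounds 17 h at 37C, 5% CO2; reporter induction read with CCF4-AM FRET substrate.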

The nature of assay [9]: qHTS assay to identify small molecule agonists of H2AX - cell viability counter screen (AID 1224847; calls by dose curve; also: nearly all actives have a fitted effect of over 30% in size; also: potency is read from the fitted curve at half-maximal effect). A digest of the protocol:
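Cytotoxicity counter screen in wild-type CHO-K1 cells: a 3 hr compound treatment at 37C across 15 concentrations, followed by CellTiter-Glo luminescence to gauge viable cells.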

Assay [10] in a line: qHTS assay to identify small molecule agonists of the estrogen related receptor (ERR) signaling pathway from Tox21 library (AID 1224849; calls by dose curve; also: % is scaled to controls: 0 for no effect and ±100 for the full control effect; nearly all actives have a fitted effect of over 15% in size). Particulars: ERR reporter cell line, ONE-Glo luciferase, 18 h. A digest of the protocol:
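ERR reporter cells (NTP line) pre-incubated 6 hours at 37 C, then exposed to compounds for 18 hours at 37 C. ONE-Glo luciferase luminescence was read after 30 minutes at room temperature.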

Assay [11] can be described thus: qHTS RealTime-Glo MT Cell Viability Assay in HepG2 cells - 24 hour (AID 1224867). Also: % is scaled to controls: 0 for no effect and ±100 for the full control effect; nearly all actives have a fitted effect of over 50% in size. A digest of the protocol: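 HepG2 suspension premixed with RealTime-Glo reagents is plated at 600 cells per well and left 5 h at 37 C/5% CO2. Compounds in DMSO then go in, and bioluminescence reflecting viable cell number is recorded over 40 h.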
Assay [12] is described as follows: A CellTox Green Cytotoxicity Assay to monitor cytotoxicity in HEK293 cells - 0 hour (AID 1224869). Also: % is scaled to controls: 0 for no effect and ±100 for the full control effect; nearly all actives have a fitted effect of over 50% in size. A digest of the protocol: (§1)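 HEK293 cells, 600/well, were preincubated 5 hours and then exposed to compounds at 37 C for up to 40 hours. A cell-impermeant cyanine dye staining dead-cell DNA was read by fluorescence at 0, 8, 16, 24, 32 and 40 h time points.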
Assay [13] is described as follows: qHTS RealTime-Glo MT Cell Viability Assay in HepG2 cells - 40 hour (AID 1224870). Also: nearly all actives have a fitted effect of over 50% in size. Also: potency is read from the fitted curve at half-maximal effect. A digest of the protocol:
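Real-time viability: cells seeded at 600 per well together with NanoLuc and cell-permeant prosubstrate, compounds added after 5 h incubation. Luminescence tracked at 0, 8, 16, 24, 32 and 40 h of exposure.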

A short description of assay [14]: A CellTox Green Cytotoxicity Assay to monitor cytotoxicity in HEK293 cells - 40 hour (AID 1224871). Also: nearly all actives have a fitted effect of over 45% in size. Also: potency is read from the fitted curve at half-maximal effect. A digest of the protocol: as §1
Assay [15] can be described thus: qHTS RealTime-Glo MT Cell Viability Assay in HEK293 cells - 16 hour (AID 1224872). A digest of the protocol:
(§2)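 Reads taken at 0, 8, 16, 24, 32 and 40 h from the same wells. HEK293 cells (600/well) carried RealTime-Glo reagents from seeding, with compound added after a 5 h settle at 37 C.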

For assay [16], the target named is Thyrotropin receptor (Homo sapiens) (UniProt P16473). Nature of the assay: qHTS assay to identify small molecule agonists of the thyroid stimulating hormone receptor (TSHR) signaling pathway (AID 1224843; calls by dose curve; also: % is scaled to controls: 0 for no effect and ±100 for the full control effect; nearly all actives have a fitted effect of over 45% in size). The essentials: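 Screening of the Tox21 10K collection used HEK293 cells engineered with TSHR at 800 cells per well. After a 30-min room-temperature compound exposure, HTRF cAMP reagents were added and fluorescence recorded 1 h later.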
Sequence of Thyrotropin receptor (Homo sapiens) (P16473 whole entry, looked up): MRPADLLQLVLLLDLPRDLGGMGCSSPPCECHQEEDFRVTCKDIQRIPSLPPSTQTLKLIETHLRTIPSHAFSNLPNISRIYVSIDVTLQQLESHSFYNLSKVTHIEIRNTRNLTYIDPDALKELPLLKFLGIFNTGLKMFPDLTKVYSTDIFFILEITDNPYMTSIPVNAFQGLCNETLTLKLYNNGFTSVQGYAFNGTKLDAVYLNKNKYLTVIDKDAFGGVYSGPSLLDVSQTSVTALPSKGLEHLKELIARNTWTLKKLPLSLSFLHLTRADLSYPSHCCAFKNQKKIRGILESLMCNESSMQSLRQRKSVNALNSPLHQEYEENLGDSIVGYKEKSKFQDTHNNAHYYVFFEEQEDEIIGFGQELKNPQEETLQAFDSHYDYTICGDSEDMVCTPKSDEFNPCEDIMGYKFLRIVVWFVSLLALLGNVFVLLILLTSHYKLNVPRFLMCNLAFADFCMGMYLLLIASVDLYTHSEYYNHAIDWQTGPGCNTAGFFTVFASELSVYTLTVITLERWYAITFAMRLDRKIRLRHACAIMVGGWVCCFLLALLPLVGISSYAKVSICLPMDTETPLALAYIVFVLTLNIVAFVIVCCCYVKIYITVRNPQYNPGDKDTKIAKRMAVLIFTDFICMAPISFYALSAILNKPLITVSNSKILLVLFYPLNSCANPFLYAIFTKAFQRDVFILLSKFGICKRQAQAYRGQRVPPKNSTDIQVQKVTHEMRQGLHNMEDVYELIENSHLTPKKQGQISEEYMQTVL

Assay [17] can be described thus: qHTS RealTime-Glo MT Cell Viability Assay in HEK293 cells - 32 hour (AID 1224868). Also: nearly all actives have a fitted effect of over 50% in size. Also: potency is read from the fitted curve at half-maximal effect. The essentials: as §2
Assay [18] in a line: qHTS assay to identify small molecule antagonists of the estrogen related receptor signaling pathway with the pleiotropic PPARgamma coactivator (PGC) from Tox21 10K library (AID 1224841; call rule not given here). A digest of the protocol: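 PGC/ERR cell line, 2,000 cells/well, pre-incubated 6 hours at 37 C, then exposed to compounds for 18 hours at 37 C; luciferase read with One-Glo luminescence after 30 min at room temperature.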

The nature of assay [19]: qHTS assay to identify small molecule agonists of the estrogen related receptor signaling pathway with the pleiotropic PPARgamma coactivator (PGC) from Tox21 10K library (AID 1224842). Also: % is scaled to controls: 0 for no effect and ±100 for the full control effect; nearly all actives have a fitted effect of over 15% in size. A digest of the protocol: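 Luminescence from One-Glo (30 min, room temperature) measured after PGC/ERR cells had 18 h at 37 C with pinned compound (23 nL in DMSO). Cells had been seeded at 2,000 per well and pre-incubated 6 h.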

Assay [20] can be described thus: qHTS assay to identify small molecule antagonists of the estrogen related receptor (ERR) signaling pathway from Tox21 library (AID 1224848). A digest of the protocol: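 Antagonist-mode screen of the Tox21 10K library in an NTP-provided ERR reporter cell line; 18 h compound exposure at 37 C, luminescence measured with ONE-Glo.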

Consider `[Cl][In]([Cl])[Cl]`, for which the Potency result in [1], in assay [2], in assay [3], in assay [4], in [5] and in [6] was “inactive” in each case. Also, the Potency entry in assay [7], in assay [8], in [9], in [11], in assay [12] and in assay [13] was “inactive” each time. The Potency entry in assay [14] and in [15] was “inactive” throughout. In addition, the activity change, positive = activation in assay [10] (at 92.4 µM (top of the series)) was -22.9% (inactive) and -30% (inactive).

With `CCc1ccc(C(c2ccc(CC)cc2)C(Cl)Cl)cc1`, the Potency entry in [1], in [2], in [3], in assay [5], in assay [6] and in assay [7] was “inactive” in each case. In addition, the Potency entry in [8], in assay [11], in [12] and in assay [13] was “inactive” each time. Besides, the results for the Potency in assay [4] and in assay [9] were 22 µM (active) and 115 µM (active), respectively.

As to `CC(=O)C1=C(C)[C@@H]2C[C@@]3(C1)[C@H](C)CC[C@H]3C2(C)C`, the Potency result in assay [1], in assay [2], in assay [3], in [5], in assay [16] and in [6] was “inactive” throughout. Also, the Potency entry in assay [7], in assay [8], in [9], in [11], in assay [17] and in [13] was “inactive” in each case. For the same molecule, the Potency entry in assay [15] is “inactive”. Also, the Potency in [4] was 40.3 µM (active) and 27.3 µM (active); in assay [14], 32.3 µM (active) and inactive.

Consider `COC(=O)[C@H]1[C@H]2C[C@@H]3c4[nH]c5cc(OC)ccc5c4CCN3C[C@H]2C[C@@H](OC(=O)c2cc(OC)c(OC)c(OC)c2)[C@@H]1OC`, for which the Potency entry in assay [1], in assay [2], in [5], in [19], in [16] and in assay [7] was “inactive” throughout. The Potency result in assay [9], in assay [12] and in assay [14] was “inactive” throughout. Moreover, the Potency in assay [18] was 43.2 µM (active) and 15.8 µM (active); in assay [6], 24.5 µM (active) and 31.8 µM (active) and inactive; in [20] it was 24.3 µM (active) and 19.9 µM (active) and 26.6 µM (active); in assay [17] it was 5.48 µM (active) and 6.34 µM (active) and 9.52 µM (active). Further, the activity change, positive = activation in assay [10] (at 42.5 µM (top of the series)) was -35.9% (inactive); in [10] (at 92.4 µM (top of the series)) it was -60.3% (inactive) and -57.9% (inactive).

As for `CCCNC(C)C(=O)Nc1ccccc1C` (centres undefined), the Potency entry in assay [1], in [2], in [3], in assay [4], in [5] and in assay [16] was “inactive” each time. Also, the Potency entry in assay [6], in assay [7], in [9], in assay [11], in assay [17] and in assay [12] was “inactive” in each case. Also, the Potency entry in [14] and in [15] was “inactive” in each case.

Turning to `O=C(O)CP(=O)(O)O`, the Potency result in assay [1], in assay [2], in [3], in assay [4], in assay [5] and in assay [16] was “inactive” throughout. For the same molecule, the Potency entry in [6], in assay [7], in [8], in assay [9], in [11] and in assay [17] was “inactive” in each case. Further, the Potency result in assay [12], in assay [13], in [14] and in assay [15] was “inactive” each time.

Turning to `Oc1ccc(Cl)cc1Cc1cc(Cl)ccc1O`, the Potency result in assay [1], in assay [2], in [4], in [16], in assay [7] and in assay [12] was “inactive” in each case. For the same molecule, the Potency result in [14] was “inactive”. Moreover, the Potency is 24.8 µM (active) in assay [5]; 54.9 µM (active) and inactive in assay [6]; 51.4 µM (active) and 31.8 µM (active) in assay [9]; 19.8 µM (active) and 49 µM (active) in [17]; 49.9 µM (active) in assay [13].
